The values that follow come from PubChem BioAssay AID651871 (Sanford-Burnham Center for Chemical Genomics, 2012).

Several values for one entry are separate records, joined by “and”; a condition that tells them apart may be missing. Equal values may be shown once.

This assay relates to H9c2. Kind of assay: protection of cardiomyocytes from stress damage, SAR follow-up, cell-based, panel, H9c2 and HL-1, ATP luminescence, set 2 (AID 651871).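 Further: cells exposed to stressor for 2 h before ATP readout; reference of the scale not given here.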 The conditions noted are these: H9c2/HL-1 cardiomyocytes, 2-deoxyglucose stress, with 2-deoxyglucose; run 10, at 79 µM (top of the series) unless noted.

For the molecule `COc1ccc2c(c1OC)C(=O)N1c3ccccc3C(=O)N(Cc3cccc(Cl)c3Cl)C21` (stereo not drawn), the activity (protection/inhibition) is 76% and 73.8% and -3.2%.

Take `COc1ccc2nc(-c3cc(OC)c(OC)c(OC)c3)cc(C(=O)NCC(=O)Nc3ccc(C(C)=O)cc3)c2c1`: the activity (protection/inhibition) amounted to 78.3%.

As for `CCOC(=O)c1cccc(NC(=O)CNC(=O)c2cc(-c3cc(OC)c(OC)c(OC)c3)nc3ccccc23)c1`, the activity (protection/inhibition) was 82.3% [run 10, at 39.5 µM].
